Source: ChEMBL document CHEMBL4513216, “Probing the Open Global Health Chemical Diversity Library for Multistage-Active Starting Points for Next-Generation Antimalarials” (ACS Infect Dis, 2020)
Hit rate of the full screen: of about 69,000 compounds, about 8,600 (12%) showed an effect of 50% or more. Many of the other results were omitted from the sample, so strong results are more common in it than they were.

System: Plasmodium berghei
Assay: Screen against P. berghei liver stage (PbLuc), transformed with Luciferase, at 10uM
Assay type: functional, HepG2
Conditions: tested at 10 uM

Question: How did the INHIBITION turn out when CN(C)C(=O)Cn1cnc2c(Br)cccc2c1=O was run?
Answer: -14.1%

Question: Fc1cnccc1CN1CCCC2(CCN(c3ncccn3)CC2)C1 was tested. Which INHIBITION did it give?
Answer: 30.3%

Question: Which INHIBITION does the source give for CCN(CC(=O)NC)C(=O)c1sc(Cc2ccccc2)nc1C here?
Answer: -16%

Question: How did the INHIBITION turn out when O=C1CO[C@@H]2CN(Cc3cccs3)C[C@H]2N1CC1CC1 was run?
Answer: 24.5%

Question: For Cc1csc([C@@H]2C[C@@H]3CCN(C(=O)c4cc(C)on4)C[C@H]3O2)n1, which INHIBITION is on record?
Answer: 5.53%

Question: Which INHIBITION does the source give for O=C(CCN1CCCCCC1c1ccco1)N1CCOCC1 (centres undefined) here?
Answer: 19.5%

Question: Which INHIBITION does the source give for CS(=O)(=O)N1CCO[C@@H]2CN(Cc3ccc(F)cc3)C[C@@H]2C1 here?
Answer: 61.9%

Question: With COCC1CN(CC2CC2)Cc2ncn(CC3CC3)c21 (centres undefined) as the compound, how does the INHIBITION read?
Answer: 13.5%

Question: For O=c1c2sccc2nc2n1CCN(Cc1ccsc1)CC2, which INHIBITION is on record?
Answer: 5.11%

Question: For CNc1cc(N2CCCC2CNCc2ccco2)ncn1 (centres undefined), which INHIBITION is on record?
Answer: 59.8%

Question: For CC(C)C1CCCN1CCCc1nc(-c2cccs2)no1 (centres undefined), which INHIBITION is on record?
Answer: -4.94%

Question: With Nc1nc2c(c(NC3CCCC3)n1)CCN(C(=O)C1CCOC1)CC2 (centres undefined) as the compound, how does the INHIBITION read?
Answer: 97.2%

Question: c1cncc(COCc2nnc3n2CCN(Cc2ccco2)C3)c1 was tested. Which INHIBITION did it give?
Answer: 53.4%

Question: Cc1ccc(C)c2c(C)c(C(=O)NCCCn3ccnn3)[nH]c12 was tested. Which INHIBITION did it give?
Answer: 47.2%

Question: Cc1nn(CC(=O)O)c2nccc(-c3ccc(F)cc3)c12 was tested. Which INHIBITION did it give?
Answer: 39.5%

Question: Which INHIBITION does the source give for O=c1cc(N2CCCC2)cnn1CCc1cccc(F)c1 here?
Answer: 52.6%

Question: Which INHIBITION does the source give for CCCc1nc2c(c(C)c(C)n2Cc2cccnc2)c(N)c1CC here?
Answer: 75.2%

Question: With COCCCN1C(=O)CC[C@H]2CN(c3ccnc4ccccc34)CC[C@H]21 as the compound, how does the INHIBITION read?
Answer: 63.9%

Question: N#Cc1ccc(N2CCC(OCCc3ccccc3)CC2)nc1 was tested. Which INHIBITION did it give?
Answer: 45.5%

Question: COCCN1CC[C@@H]2OC[C@H](C(=O)NCc3cccs3)C[C@@H]2C1 was tested. Which INHIBITION did it give?
Answer: 41.5%

Question: How did the INHIBITION turn out when CCN(Cc1ccccn1)C1CCN(c2ccccc2)C1=O (centres undefined) was run?
Answer: -31.1%

Question: How did the INHIBITION turn out when CS(=O)(=O)N1C[C@H]2CC[C@@H](C1)N(Cc1ccsc1)C2 was run?
Answer: 10.2%

Question: O=C1[C@H]2CN(Cc3ccoc3)C[C@H]2CN1CCN1CCCC1 was tested. Which INHIBITION did it give?
Answer: 3.81%

Question: How did the INHIBITION turn out when CCN(CC)C(=O)CN(C)C1CCc2ccccc21 (centres undefined) was run?
Answer: 53.5%

Question: N#CC1(NC(=O)c2cc(Cl)c3c(c2)OCCCO3)CCC1 was tested. Which INHIBITION did it give?
Answer: -14.2%

Question: How did the INHIBITION turn out when Cc1cnn(CC2CCCN2C(=O)c2cccc(F)c2F)c1 (centres undefined) was run?
Answer: -65.3%

Question: For CCc1ccc(CN2CCC3(CC2)NC(=O)CC3c2ccncc2)o1 (centres undefined), which INHIBITION is on record?
Answer: 21.6%

Question: With COc1ccc(Cl)cc1S(=O)(=O)N1C[C@H]2CC[C@@H](C1)N(C)C2=O as the compound, how does the INHIBITION read?
Answer: 48.9%

Question: CO[C@@H]1CCN(Cc2nccn2C)[C@H]1Cc1cccnc1 was tested. Which INHIBITION did it give?
Answer: 32.2%

Question: Cc1cnn(CC(=O)N2CCC(c3ccn4nccc4n3)CC2)c1 was tested. Which INHIBITION did it give?
Answer: 32.7%

Question: Which INHIBITION does the source give for O=C(c1ccc2c(c1)[nH]c(=O)n2C1CCC(O)CC1)N1CCOCC1 (centres undefined) here?
Answer: 48%

Question: Which INHIBITION does the source give for CCOCC(O)CN1CCN(C(=O)c2ccc3c(c2)COC3)CC1 (centres undefined) here?
Answer: 29.7%

Question: COc1cccc2ccc(CN3CCN(c4ncccn4)CC3)nc12 was tested. Which INHIBITION did it give?
Answer: 39.8%

Question: With CCc1nc(CN2CC[C@@](O)(CCOC)[C@H](C)C2)cs1 as the compound, how does the INHIBITION read?
Answer: 0.868%

Question: Which INHIBITION does the source give for Cc1cccn2cc(CN3CCC(N4CCN(C)C4=O)CC3)nc12 here?
Answer: -1.85%

Question: Which INHIBITION does the source give for CC(C)(C)c1cc(NC(=O)CN2CCc3cncnc3C2)on1 here?
Answer: -9.76%

Question: CC1(C)CC(=O)c2cnc3nc(N4CCOCC4)nc(O)c3c2C1 was tested. Which INHIBITION did it give?
Answer: -42.5%

Question: With Cn1cnc2cc(CCC(=O)Nc3n[nH]c(C4CC4)n3)ccc21 as the compound, how does the INHIBITION read?
Answer: 41.5%

Question: How did the INHIBITION turn out when CCCN1C(=O)[C@@H]2CC[C@H]1CN(S(=O)(=O)c1cccc(Cl)c1)C2 was run?
Answer: -26.8%

Question: With CC(C)(CNC1CCCN(Cc2ccccn2)C1)CN1CCOCC1 (centres undefined) as the compound, how does the INHIBITION read?
Answer: 33%

Question: With CN(C)CCN1CCN(C)C2(CCN(c3nccs3)CC2)C1=O as the compound, how does the INHIBITION read?
Answer: 17.2%

Question: O=S(=O)(c1c(F)cccc1F)N1CCC(Cn2cccn2)CC1 was tested. Which INHIBITION did it give?
Answer: 36.3%

Question: How did the INHIBITION turn out when Cc1ncc(COc2cccc3c2NC(=O)CO3)s1 was run?
Answer: 8.05%

Question: For Cc1cc(N2CCC(c3n[nH]c4nccnc34)C2)ncn1 (centres undefined), which INHIBITION is on record?
Answer: -4.51%

Question: CC(C)CN1CCc2[nH]cnc2C12CCN(C(=O)c1cncn1C)CC2 was tested. Which INHIBITION did it give?
Answer: 33.4%

Question: Which INHIBITION does the source give for Cc1cnn(CCNCc2csc(-c3ccc(C)o3)n2)c1 here?
Answer: 15.3%

Question: Which INHIBITION does the source give for O=C(O)c1cc2c(nc1-c1cncnc1)CCN(C1CCOC1)CC2 (centres undefined) here?
Answer: 37.8%

Question: Which INHIBITION does the source give for O=C(c1ncncc1Cl)N1CCC2(CCCC2)CC1 here?
Answer: 43.1%

Question: c1cncc(-c2nnn3c2COCC(CNC2CCOCC2)C3)c1 (centres undefined) was tested. Which INHIBITION did it give?
Answer: 33.4%

Question: With Cc1cc(CN(C)Cc2csc(-c3cccs3)n2)n[nH]1 as the compound, how does the INHIBITION read?
Answer: 57%

Question: For Cc1ccc2c(c1)C1(CC2)CCN(c2nncs2)CC1, which INHIBITION is on record?
Answer: 56.8%

Question: Which INHIBITION does the source give for Cc1nn(Cc2ccc(C(=O)NC3CCS(=O)(=O)C3)cc2)c(C)c1Br (centres undefined) here?
Answer: 7.3%

Question: How did the INHIBITION turn out when Cc1noc(CCCC(=O)NCC2CCS(=O)(=O)C2)n1 (centres undefined) was run?
Answer: -7.35%

Question: CSCC(=O)N[C@H]1CC[C@H](Nc2nccc(-c3ccncc3)n2)C1 was tested. Which INHIBITION did it give?
Answer: 14.2%
